Results filed as inconclusive are left out. Where a call stands in place of a potency, no number is given. A number with no mark means an inactive call. Calls of active or inactive are those of the source. Calls follow the shape of the dose curve; as a rule, active = well fitted activation curve with a large enough effect in the repeat runs; inconclusive = weak or mixed curves; inactive = flat fitted curve, though single readings scatter.
experiment: A CellTox Green Cytotoxicity Assay to monitor cytotoxicity in HepG2 cells - 8 hour (AID 1224890); settings: CellTox Green fluorescence; series mostly up to 76.8 µM; also: nearly all actives have a fitted effect of over 45% in size
Description: National Center for Advancing Translational Sciences [NCATS]
NIH Chemical Genomics Center [NCGC]
U.S. Environmental Protection Agency [EPA]
National Institutes of Environmental Health Sciences [NIEHS]
National Toxicology Program [NTP]
Cell-based models are critical for drug discovery. Determining the natural cytotoxic effects resulting from test compounds is an essential research activity. A CellTox Green Cytotoxicity Assay to monitor cytotoxicity in real time of continues cell culture during 40 hours of the compound treatment was used to screen Tox21 10K library compounds in HepG2 cells. CellTox Green Cytotoxicity Assay is a nonlytic, homogeneous, biofluorescent method to measure cytotoxicity in cell culture after experimental manipulation. The assay system uses a proprietary asymmetric cyanine dye that is excluded from viable cells but preferentially stains the dead cell's DNA. […] Viable cells produce no appreciable increases in fluorescence. Therefore, the fluorescence signal produced by the binding interaction with dead cell DNA is proportional to cytotoxicity.
The mixture of HepG2 cell suspension and reagents were dispensed at 600cells/6 ul/well in 1536-well tissue culture treated black solid bottom plates using a Multidrop dispenser. After the assay plates were incubated at a 37 C/5% CO2 incubator for 5 hours, 23 nL of compounds dissolved in DMSO, positive and negative controls was transferred to the assay plate by a pintool work station. The plates were incubated at 37 C for 40 hours. The fluorescence intensity were measured at 0h, 8h, 16h, 24h, 32h and 40h time points using ViewLux plate reader during compound treatment.

Question: For CNS(=O)(=O)c1cc(C(=O)N2CCC(CCN3C4CCC3CC(n3c(C)nc5ccccc53)C4)(c3cccc(F)c3)CC2)c(Cl)cc1F (stereo not given), which Potency is on record?
Answer: inactive

Question: Which Potency does the source give for COc1cc(OC)c2ccc(=O)oc2c1 here?
Answer: inactive

Question: For O=C1CC[C@@H](C(=O)O)N1, which Potency is on record?
Answer: inactive

Question: For Cc1ccc(S(=O)(=O)NC(=O)NC2CCCCC2)cc1, which Potency is on record?
Answer: inactive

Question: Which Potency does the source give for CC(C)CC(O)CC(C)C here?
Answer: inactive

Question: Which Potency does the source give for COc1ccc(C2C(=O)c3ccccc3C2=O)cc1 here?
Answer: inactive

Question: For O=c1[nH][nH]c(=O)c2cc([N+](=O)[O-])ccc12, which Potency is on record?
Answer: inactive

Question: With O=C(NC(Cc1cc(=O)[nH]c2ccccc12)C(=O)O)c1ccc(Cl)cc1 (stereo not given) as the molecule, how does the Potency read?
Answer: inactive

Question: Which Potency does the source give for CC(CCc1ccc(O)cc1)NCCc1ccc(O)c(O)c1 (stereo not given) here?
Answer: inactive

Question: For CC(C)N=C=NC(C)C, which Potency is on record?
Answer: inactive

Question: For CN1CCCN(C(c2ccccc2)c2ccc(Cl)cc2)CC1 (stereo not given), which Potency is on record?
Answer: inactive

Question: With CCN(CC)c1cccc(O)c1 as the molecule, how does the Potency read?
Answer: inactive

Question: With Nc1ccc(N=Nc2ccc(N)cc2)cc1 as the molecule, how does the Potency read?
Answer: inactive

Question: Which Potency does the source give for CC1CCCC(=O)C1=O (stereo not given) here?
Answer: inactive

Question: Which Potency does the source give for CCOCCC(=O)OCC here?
Answer: inactive

Question: Which Potency does the source give for CC(=O)NNC(C)=O here?
Answer: inactive

Question: For CCC(=O)OCc1ccc(OC)cc1, which Potency is on record?
Answer: inactive

Question: Which Potency does the source give for CCN(Cc1cccc(S(=O)(=O)O)c1)c1ccc(C(=C2C=CC(=[N+](CC)Cc3cccc(S(=O)(=O)O)c3)C=C2)c2ccccc2S(=O)(=O)[O-])cc1 here?
Answer: inactive

Question: With CCCCOC(=O)CCCCC(=O)OCCCC as the molecule, how does the Potency read?
Answer: inactive

Question: Which Potency does the source give for Cc1cc([N+](=O)[O-])ccc1N here?
Answer: inactive

Question: With O=C(CCS)OCC(COC(=O)CCS)(COC(=O)CCS)COC(=O)CCS as the molecule, how does the Potency read?
Answer: inactive

Question: With O=C(Oc1ccccc1)c1ccc2ccccc2c1O as the molecule, how does the Potency read?
Answer: inactive

Question: For CCCCCCC(O)CCOC(C)=O (stereo not given), which Potency is on record?
Answer: inactive

Question: With NC(=O)c1ccccc1[N+](=O)[O-] as the molecule, how does the Potency read?
Answer: inactive

Question: Which Potency does the source give for Nc1ccc(NC(=O)c2ccc(N)cc2)cc1 here?
Answer: inactive

Question: For O=C(O)CCC(=O)c1ccc(-c2ccccc2)cc1, which Potency is on record?
Answer: inactive

Question: For CCCCCCCC/C=C/C(=O)O, which Potency is on record?
Answer: inactive

Question: For C1CCCCC1, which Potency is on record?
Answer: inactive

Question: For O=C(O)CCS, which Potency is on record?
Answer: inactive

Question: With CC(C)(C)C1(CCc2ccc(Cl)cc2)CO1 (stereo not given) as the molecule, how does the Potency read?
Answer: inactive

Question: With CCN(CC)CCOc1ccccc1C(=O)CCc1ccccc1 as the molecule, how does the Potency read?
Answer: inactive

Question: Which Potency does the source give for CNCc1ccc(NC(=O)c2c[nH]c3c2C(=O)CCC3)cc1 here?
Answer: inactive

Question: For CC1=CC[C@@H]2C[C@H]1C2(C)C, which cytotoxicity increase is on record?
Answer: -9.84% [at 15.8 µM]

Question: With Nc1c(Cl)cc(Cl)cc1[N+](=O)[O-] as the molecule, how does the Potency read?
Answer: inactive

Question: For CCC(CO)(CO)CO, which Potency is on record?
Answer: inactive

Question: With COc1ccc(N)c([N+](=O)[O-])c1 as the molecule, how does the Potency read?
Answer: inactive

Question: With COC(CC(C)CCCC(C)(C)O)OC (stereo not given) as the molecule, how does the Potency read?
Answer: inactive

Question: With CS(=O)(=O)c1ccc([C@@H](C[C@H]2CCC(=O)C2)C(=O)Nc2cnccn2)cc1Cl as the molecule, how does the Potency read?
Answer: inactive

Question: Which Potency does the source give for COc1ccc(-c2cc(=S)ss2)cc1 here?
Answer: inactive

Question: With O=C(O)c1cc(Cl)cc(Cl)c1O as the molecule, how does the Potency read?
Answer: inactive

Reference: PubChem BioAssay (Tox21)
